For 20 compounds, growth inhibition, inhibition and outcome results are on record in PubChem BioAssay.

A short description of test [1]: antimalarial activity against Dd2 strain (AID 2302;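 active = growth inhibition above 50% at the single 2 µM test dose, taken to imply half-maximal potency below 2 µM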;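 also: 0% = DMSO untreated growth and 100% = chloroquine plus artemisinin killed control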). The settings on record: P. falciparum Dd2 in RBCs, LDH growth readout, 72 h; at 2 µM; active compounds read high.
Test [2] is described as follows: human hepatoma cell viability loss – ATP luminescence, cytotoxicity control for P. falciparum antimalarial project, primary screen (AID 2303;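 active = inhibition above 50%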;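 also: 0% = DMSO wells and 100% = digitonin-killed cells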). As to conditions: HepG2 viability, 24-48 h, at 10 µM, active compounds read high.
Test [3] addresses L-lactate dehydrogenase (Plasmodium falciparum (isolate CDC / Honduras)) (UniProt Q27743). The experiment in a line: PfLDH activity inhibition – cell lysate, 3D7 strain, counter-screen for P. falciparum growth inhibition project (AID 2304).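 Also: 0% = vehicle and 100% = reference inhibitor.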 The settings on record: P. falciparum 3D7 crude extract, LDH APAD/NBT absorbance; at 2 µM; active compounds read high. In general terms: A counterscreen serves to expose hits that act by an unwanted route or on another target.

Test [4] can be described thus: inhibition of 3D7 malaria parasite growth – strain 3D7 (AID 2306).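 Also: 0% = DMSO wells and 100% = chloroquine plus artemisinin control wells.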 The settings on record: P. falciparum 3D7 erythrocytic growth, LDH absorbance, 72 h; at 2 µM; active compounds read high.
Test [5] has as its target Calcium-dependent protein kinase 1 (Plasmodium falciparum (isolate 3D7)) (UniProt P62344). The experiment in a line: PfCDPK1 kinase inhibitors, biochemical, TCAMS library (AID 1159585; cut-off not given, nearly all actives have IC50 up to about 0.98 µM;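 also: inhibitors leave more ATP so luminescence rises with inhibition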). The settings on record: recombinant PfCDPK1, Kinase-Glo ATP depletion luminescence. Background: Kinase-Glo reads ATP consumption through a luciferase reaction.
Test [6] deals with Plasmodium falciparum protein kinase 6 (PK6, PF3D7_1337100) (UniProt Q8IDW1). The experiment in a line: PfPK6 kinase inhibitors, biochemical, TCAMS library (AID 1159586). As to conditions: recombinant PfPK6, Kinase-Glo ATP depletion luminescence.
The target of test [7] is Protein kinase 7 (PK7), Plasmodium falciparum 3D7 (PF3D7_0213400) (UniProt Q7YTF7). The experiment in a line: inhibition of Plasmodium PK7 catalytic activity – biochemical, TCAMS antimalarial set, Kinase-Glo luminescence (AID 1159587). As to conditions: recombinant PfPK7, Kinase-Glo ATP depletion luminescence.
The target in test [8] is Calcium-dependent protein kinase 4 (Plasmodium falciparum (isolate 3D7)) (UniProt Q8IBS5). The experiment in a line: PfCDPK4 kinase inhibitors, biochemical, TCAMS library (AID 1159588; cut-off not given, nearly all actives have IC50 up to about 0.91 µM). As to conditions: recombinant PfCDPK4, Kinase-Glo ATP depletion luminescence.

The term inhibition denotes the drop in the measured response relative to a control, in per cent.

Values without a mark were called inactive. For some of these results: Measured potencies and affinities stand elsewhere. Active and inactive are the calls of the source. Unless noted, no rule for the calls is given here.

Calcium-dependent protein kinase 1 (Plasmodium falciparum (isolate 3D7)), sequence (P62344 whole entry, looked up): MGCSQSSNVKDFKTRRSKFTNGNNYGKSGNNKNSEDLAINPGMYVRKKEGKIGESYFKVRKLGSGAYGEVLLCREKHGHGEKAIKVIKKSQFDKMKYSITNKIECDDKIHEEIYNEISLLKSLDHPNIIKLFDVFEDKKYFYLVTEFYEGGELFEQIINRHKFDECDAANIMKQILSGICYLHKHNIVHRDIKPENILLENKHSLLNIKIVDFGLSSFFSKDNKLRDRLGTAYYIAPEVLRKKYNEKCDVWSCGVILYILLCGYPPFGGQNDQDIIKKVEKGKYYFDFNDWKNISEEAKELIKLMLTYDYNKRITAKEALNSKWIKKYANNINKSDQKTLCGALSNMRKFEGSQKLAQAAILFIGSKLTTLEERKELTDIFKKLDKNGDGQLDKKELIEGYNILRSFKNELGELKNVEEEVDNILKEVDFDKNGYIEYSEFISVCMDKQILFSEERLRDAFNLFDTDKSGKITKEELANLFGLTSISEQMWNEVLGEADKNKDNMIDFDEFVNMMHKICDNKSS
Plasmodium falciparum protein kinase 6 (PK6, PF3D7_1337100), sequence (Q8IDW1 1-305): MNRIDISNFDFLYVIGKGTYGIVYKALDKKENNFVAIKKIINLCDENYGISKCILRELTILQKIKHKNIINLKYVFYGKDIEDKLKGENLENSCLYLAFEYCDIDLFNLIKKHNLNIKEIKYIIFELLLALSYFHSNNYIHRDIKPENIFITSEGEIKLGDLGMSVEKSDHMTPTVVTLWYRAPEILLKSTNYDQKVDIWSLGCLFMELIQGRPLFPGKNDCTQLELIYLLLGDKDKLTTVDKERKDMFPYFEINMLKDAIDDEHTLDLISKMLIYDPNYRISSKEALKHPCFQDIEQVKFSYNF
Protein kinase 7 (PK7), Plasmodium falciparum 3D7 (PF3D7_0213400), sequence (Q7YTF7 1-343): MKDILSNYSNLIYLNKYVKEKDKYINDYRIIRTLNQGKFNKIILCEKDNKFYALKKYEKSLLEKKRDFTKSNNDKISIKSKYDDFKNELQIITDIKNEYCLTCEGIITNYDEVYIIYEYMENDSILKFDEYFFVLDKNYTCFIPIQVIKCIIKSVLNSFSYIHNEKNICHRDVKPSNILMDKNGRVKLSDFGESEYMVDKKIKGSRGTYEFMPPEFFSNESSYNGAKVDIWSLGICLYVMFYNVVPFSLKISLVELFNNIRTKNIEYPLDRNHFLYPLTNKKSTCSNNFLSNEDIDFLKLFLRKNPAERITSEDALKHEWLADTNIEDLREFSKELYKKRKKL
L-lactate dehydrogenase (Plasmodium falciparum (isolate CDC / Honduras)), sequence (Q27743 whole entry, looked up): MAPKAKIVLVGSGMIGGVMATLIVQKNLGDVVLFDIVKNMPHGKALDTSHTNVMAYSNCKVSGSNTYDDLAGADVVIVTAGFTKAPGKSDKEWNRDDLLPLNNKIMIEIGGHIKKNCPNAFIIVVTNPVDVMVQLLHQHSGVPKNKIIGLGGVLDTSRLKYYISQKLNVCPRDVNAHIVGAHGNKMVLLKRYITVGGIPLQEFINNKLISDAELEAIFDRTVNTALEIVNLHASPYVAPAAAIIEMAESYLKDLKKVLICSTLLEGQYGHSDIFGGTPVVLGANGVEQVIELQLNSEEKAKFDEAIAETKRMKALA
Calcium-dependent protein kinase 4 (Plasmodium falciparum (isolate 3D7)), sequence (Q8IBS5 whole entry, looked up): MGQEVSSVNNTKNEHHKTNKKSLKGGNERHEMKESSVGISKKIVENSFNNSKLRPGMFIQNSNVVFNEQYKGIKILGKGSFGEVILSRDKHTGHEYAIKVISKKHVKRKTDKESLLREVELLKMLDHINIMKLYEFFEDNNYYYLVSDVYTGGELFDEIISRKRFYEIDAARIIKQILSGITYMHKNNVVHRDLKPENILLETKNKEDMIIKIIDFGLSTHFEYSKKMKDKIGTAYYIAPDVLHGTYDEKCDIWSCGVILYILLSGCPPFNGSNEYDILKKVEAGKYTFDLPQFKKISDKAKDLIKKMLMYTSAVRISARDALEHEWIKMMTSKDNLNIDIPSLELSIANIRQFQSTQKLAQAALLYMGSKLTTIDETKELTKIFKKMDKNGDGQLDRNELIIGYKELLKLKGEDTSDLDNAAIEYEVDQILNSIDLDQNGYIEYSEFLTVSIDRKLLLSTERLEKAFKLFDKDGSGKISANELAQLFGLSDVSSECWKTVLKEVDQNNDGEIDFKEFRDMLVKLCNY

For `CCC(C)c1ccc(NC(=O)c2ccc(S(=O)(=O)Nc3ccc(OC)c(N4CCN(CC5CC5)CC4)c3)cc2)cc1` (stereo not given), the growth inhibition in test [1] was 17%; in test [4], 94% (active). In addition, the inhibition is 24% in test [2] and -2% in test [3]. For the same compound, the outcome in test [5], in test [6], in test [7] and in test [8] was inactive.

Take `CCCc1ccc(NC(=O)c2cccc(CN3CCCN(Cc4cccc(O)c4)CC3)c2)cc1`: the growth inhibition in test [1] was 40%; in test [4], 97% (active). For the same compound, the inhibition in test [2] was 15%; in test [3], -2%. The outcome in test [5], in test [6], in test [7] and in test [8] was inactive.

On to `Cc1cccc2[nH]c(-c3cccc(-c4cccc(NC(=O)Nc5ccc(F)c(F)c5F)c4)c3)nc12`, for which the growth inhibition was 99% (active) in test [1] and 100% (active) in test [4]. Also, the inhibition in test [2] was 32%; in test [3], 4%. Further, the outcome in test [5], in test [6], in test [7] and in test [8] was inactive.

`O=C(c1ccco1)c1cn(CCOc2ccccc2)c2ccccc12`: the figures for the growth inhibition in test [1] and in test [4] were 10% and 98% (active), respectively. For the same compound, the inhibition in test [2] was 5%; in test [3], -4%. In addition, the result in test [5], in test [6], in test [7] and in test [8] was inactive.

For `O=S(=O)(c1ccc2cc[nH]c2c1)N1CCC[C@@H]1CCN1CCC(c2c[nH]c3cnccc23)CC1`, the growth inhibition in test [1] was 0%; in test [4] it was 95% (active). Also, the inhibition was 13% in test [2] and 0% in test [3]. The outcome in test [5], in test [6], in test [7] and in test [8] was inactive.

With `CCCN(CCC)CCCNc1ccc(C(=O)Nc2ccc(C)c(F)c2)cc1[N+](=O)[O-]`, the growth inhibition in test [1] is 94% (active); in test [4], 100% (active). For the same compound, the inhibition in test [2] is 33%; in test [3], 3%. The outcome in test [5], in test [6], in test [7] and in test [8] was inactive.

As to `O=C(/C=C/c1ccc(Cl)c(Cl)c1)NCCCCCN1CCC(NC(=S)Nc2ccc(Cl)cc2)CC1`, the growth inhibition in test [1] was 41%; in test [4], 99% (active). Besides, the results for the inhibition in test [2] and in test [3] were 62% (active) and -1%, respectively. Further, the outcome in test [5], in test [6], in test [7] and in test [8] was inactive.

`O=C(NCc1ccc(Cl)c(Cl)c1)c1cc(CNC2CCNCC2)ccc1O`: the growth inhibition is 2% in test [1] and 82% (active) in test [4]. The inhibition in test [2] was 2%; in test [3] it was 4%. Further, the outcome in test [5], in test [6], in test [7] and in test [8] was inactive.

For the compound `O=C(C=Cc1ccc([N+](=O)[O-])cc1)N1CCC(CCN2CCC(c3c[nH]c4ccccc34)CC2)CC1`, the results for the growth inhibition in test [1] and in test [4] were 48% and 100% (active), respectively. In addition, the inhibition in test [2] is 60% (active); in test [3], -2%. For the same compound, the result in test [5], in test [6], in test [7] and in test [8] was inactive.

`COc1ccc2oc(=O)c(C#N)c(O)c2c1`: the growth inhibition is -4% in test [1] and 99% (active) in test [4]. In addition, the inhibition is -2% in test [2] and 2% in test [3]. Moreover, the outcome in test [5], in test [6], in test [7] and in test [8] was inactive.

In the case of `CCNc1cc(C)nc(Nc2ccc(NC(=O)c3ccc(OC)c(OC)c3)cc2)n1`, the growth inhibition in test [1] is 65% (active); in test [4] it was 101% (active). Besides, the inhibition in test [2] is 19%; in test [3], 0%. The result in test [5], in test [6], in test [7] and in test [8] was inactive.

Consider `Cc1cccc2[nH]c(-c3ccc(-c4ccc(CNCc5ccccc5)cc4)s3)nc12`, for which the values for the growth inhibition in test [1] and in test [4] were 87% (active) and 103% (active), respectively. Moreover, the inhibition in test [2] is 22%; in test [3] it was -1%. For the same compound, the result in test [5], in test [6], in test [7] and in test [8] was inactive.

`Cc1cc(C2CCN(CCCCNC(=O)c3ccc(NC(=O)c4ccc(Cl)cc4)cc3)CC2)c(C)cc1OCc1ccccn1`: the growth inhibition is 65% (active) in test [1] and 96% (active) in test [4]. Moreover, the inhibition in test [2] is 18%; in test [3], 3%. Besides, the outcome in test [5], in test [6], in test [7] and in test [8] was inactive.

Turning to `CN1CCCN(Cc2ccc(-c3ccc(NC(=O)c4ccc(C#N)cc4)cc3)cc2)CC1`, the growth inhibition is 28% in test [1] and 91% (active) in test [4]. Moreover, the inhibition in test [2] is 30%; in test [3], 4%. Besides, the outcome in test [5], in test [6], in test [7] and in test [8] was inactive.

For `O=C1C(c2ccccc2)=C(Nc2cccc([N+](=O)[O-])c2)c2ccccc21`, the growth inhibition in test [1] and in test [4] was 88% (active) each time. The inhibition in test [2] was -3%; in test [3], 1%. The result in test [5], in test [6], in test [7] and in test [8] was inactive.

`O=c1cc(-c2cccc(C(F)(F)F)c2)nc(Nc2ccc(Cl)c(Cl)c2)[nH]1`: the growth inhibition in test [1] and in test [4] was 97% (active) in each case. Besides, the figures for the inhibition in test [2] and in test [3] were 57% (active) and -2%, respectively. The outcome in test [5], in test [6], in test [7] and in test [8] was inactive.

Take `COc1cc2c(cc1S(=O)(=O)c1ccc(NC(=O)c3ccc4ccccc4c3)cc1)CCN(C)CC2`: the growth inhibition in test [1] was 28%; in test [4], 99% (active). For the same compound, the inhibition in test [2] was 2%; in test [3], -4%. In addition, the outcome in test [5], in test [6], in test [7] and in test [8] was inactive.

Turning to `CC(C)c1ccc(NC(=O)c2ccc(C(=O)NC3CCN(Cc4ccsc4)C3)cc2)cc1` (stereo not given), the growth inhibition in test [1] is 28%; in test [4] it was 82% (active). Also, the inhibition is 17% in test [2] and -2% in test [3]. Also, the result in test [5], in test [6], in test [7] and in test [8] was inactive.

For `O=C(Nc1cccc(C(F)(F)F)c1)NC1CCN(c2ccnc3ccccc23)C1` (stereo not given), the growth inhibition in test [1] is 69% (active); in test [4], 101% (active). In addition, the inhibition in test [2] was 23%; in test [3], -2%. Besides, the result in test [5], in test [6], in test [7] and in test [8] was inactive.

With `COc1cc(Nc2nccc(N3CCC(NC(=O)Nc4cc(C)ccc4C)C3)n2)cc(OC)c1OC` (stereo not given), the growth inhibition was 52% (active) in test [1] and 91% (active) in test [4]. In addition, the inhibition is 13% in test [2] and 4% in test [3]. For the same compound, the outcome in test [5], in test [6], in test [7] and in test [8] was inactive.
